± gives the standard deviation of the averaged measurements.
Tested on: iBMDM (immortalised mouse bone-marrow-derived macrophages), LPS-stimulated
Assay: mitochondrial superoxide (MitoSOX fluorescence) fold increase over unstimulated control; higher = more LPS-induced mitochondrial ROS (less inhibition)
Settings: inhibitor concentration: 500 nM, LPS: 100 ng/ml
Outline: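 Immortalised mouse bone-marrow-derived macrophages in black 96-well plates were kept in phenol-red-free 1% FCS/DMEM for 20 h, pretreated 30 min with kinase inhibitors (500 nM), loaded with 1 μM MitoSox for 10 min and then given LPS (100 ng/ml). Fluorescence at excitation/emission 510/580 nm was read on a ClarioStar plate reader every 60 min for 4 h, with wells in triplicate. Mitochondrial superoxide is given as fold induction over untreated macrophages, averaged across replicates.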

SMILES | mitochondrial superoxide (time after LPS: 1 h) | mitochondrial superoxide (time after LPS: 2 h) | mitochondrial superoxide (time after LPS: 4 h)
Cc1ccccc1CN1C2=NCCN2C(=O)C2=C1CCN(Cc1ccccc1)C2 | 1.16 ± 0.042 | 1.27 ± 0.036 | 1.34 ± 0.13
Cc1cc(Nc2cc(CN3CCOCC3)c3nc(C)c(Cc4ccc(Cl)cc4F)n3n2)n[nH]1 | 1.16 ± 0.062 | 1.23 ± 0.048 | 1.38 ± 0.035
Cn1c(Nc2ccc(C(F)(F)F)cc2)nc2cc(Oc3ccnc(-c4ncc(C(F)(F)F)[nH]4)c3)ccc21 | 1.13 ± 0.08 | 1.2 ± 0.097 | 1.33 ± 0.066
O=C1NC(=O)/C(=C/c2ccc(-c3ccc(F)cc3O)o2)S1 | 1.4 ± 0.16 | 1.54 ± 0.25 | 1.78 ± 0.2
NC1(c2ccc(-c3nc4ccn5c(=O)[nH]nc5c4cc3-c3ccccc3)cc2)CCC1 | 1.26 ± 0.036 | 1.34 ± 0.065 | 1.47 ± 0.14
COc1ccc2c(c1)c(C1=C(c3c[nH]c4ccccc34)C(=O)NC1=O)cn2CCCN(C)C | 1.23 ± 0.056 | 1.27 ± 0.043 | 1.36 ± 0.042
CCS(=O)(=O)Nc1ccc2[nH]c(O)c(C(=Nc3ccc(CN4CCCCC4)cc3)c3ccccc3)c2c1 [Hesperadin] | 1.1 ± 0.02 | 1.13 ± 0.031 | 1.28 ± 0.046
O=P(O)(O)C(O)(Cn1ccnc1)P(=O)(O)O [Zoledronic Acid] | 1.27 ± 0.02 | 1.29 ± 0.085 | 1.4 ± 0.16
Cc1cnc(NC(=O)Nc2cc(Br)c(C)cc2OC[C@@H]2CNCCO2)cn1 | 1.116 ± 0.011 | 1.262 ± 0.0098 | 1.55 ± 0.052
Cc1cc(C(C)Nc2ccccc2)c2nc(N3CCOCC3)cc(=O)n2c1 (stereo not given) | 1.51 ± 0.032 | 1.66 ± 0.072 | 1.74 ± 0.094
COc1ccc(Cl)cc1NC(=O)Nc1cc(C)nc2ccccc12 | 1.42 ± 0.05 | 1.55 ± 0.055 | 1.652 ± 0.011
COc1cc2nccc(Oc3ccc(NC(=O)Nc4ccc(F)cc4F)c(F)c3)c2cc1OC | 1.13 ± 0.036 | 1.27 ± 0.071 | 1.28 ± 0.13
COc1ccc(S(=O)(=O)N(C(C)=O)c2ccccc2/C=C/c2cc[n+]([O-])cc2)cc1 | 1.15 ± 0.035 | 1.17 ± 0.058 | 1.32 ± 0.05
COc1cc2c(Oc3ccc4[nH]c(C)cc4c3F)ncnc2cc1OCCCN1CCCC1 [Cediranib (AZD2171)] | 1.65 ± 0.088 | 1.65 ± 0.079 | 1.78 ± 0.081
CC1(COc2ccc3c(c2)ncn3-c2ccc3cccc(N4CCC(N)CC4)c3n2)COC1 | 1.04 ± 0.1 | 1.42 ± 0.11 | 1.66 ± 0.13
COc1cc(Nc2ncc3c(n2)-c2ccc(Cl)cc2C(c2c(F)cccc2OC)=NC3)ccc1C(=O)O [Alisertib (MLN8237)] | 1.37 ± 0.058 | 1.41 ± 0.035 | 1.46 ± 0.047
CCOc1ccn(-c2ccc(F)cc2)c(=O)c1C(=O)Nc1ccc(Oc2ccnc(N)c2Cl)c(F)c1 | 1.25 ± 0.045 | 1.28 ± 0.084 | 1.28 ± 0.017
COc1ccc(-c2nc(N3CCOCC3)c3sc(CN(C)c4ncc(C(=O)NO)cn4)cc3n2)cn1 | 1.31 ± 0.095 | 1.52 ± 0.1 | 1.77 ± 0.17
NC(=O)c1cccc(-c2cc(Nc3ccc(OC(F)(F)F)cc3)ncn2)c1 | 1.14 ± 0.054 | 1.11 ± 0.054 | 1.21 ± 0.082
C[C@@H]1COC(Nc2ccc3ncnc(Nc4ccc(OCc5nccs5)c(Cl)c4)c3c2)=N1 [Varlitinib] | 1.3 ± 0.019 | 1.39 ± 0.09 | 1.69 ± 0.08
Cn1cc(-c2ccc3nnc(Sc4ccc5ncccc5c4)n3n2)cn1 | 1.33 ± 0.036 | 1.4 ± 0.04 | 1.525 ± 0.0078
S=C(NCc1ccc2c(c1)OCO2)N1CCN(c2ncnc3c2oc2ccccc23)CC1 [Amuvatinib (MP-470)] | 1.18 ± 0.12 | 1.21 ± 0.076 | 1.15 ± 0.063
CN(C)C1CCN(C(=O)c2ccc(NC(=O)Nc3ccc(-c4nc(N5CCOCC5)nc(N5CCOCC5)n4)cc3)cc2)CC1 | 1.1 ± 0.061 | 1.29 ± 0.014 | 1.58 ± 0.095
CN(C[C@@H]1COCCO1)S(=O)(=O)Nc1ccc2ccc3ncc(-c4cnn(C)c4)cc3c(=O)c2c1 | 1.26 ± 0.029 | 1.51 ± 0.054 | 1.76 ± 0.048
Cc1c(C(=O)N2CCOc3ccc(-c4ccc(N)nc4)cc3C2)ccc(S(C)(=O)=O)c1F | 1.112 ± 0.0078 | 1.25 ± 0.064 | 1.32 ± 0.059
